FBW7 activator: human FBW7 E3 ligase activation, primary screen. Q969H0. AlphaScreen FBW7–phospho-cyclin E peptide binding, activator screen. normalized activity (activation), % at 26.1 µM. 650,000 tested, 0.13% active. AID 1259310; in the data active means normalized activity above about 1.9%;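 further: purified mutant Fbw7 with reduced substrate affinity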
Target sequence (Q969H0 whole entry, looked up): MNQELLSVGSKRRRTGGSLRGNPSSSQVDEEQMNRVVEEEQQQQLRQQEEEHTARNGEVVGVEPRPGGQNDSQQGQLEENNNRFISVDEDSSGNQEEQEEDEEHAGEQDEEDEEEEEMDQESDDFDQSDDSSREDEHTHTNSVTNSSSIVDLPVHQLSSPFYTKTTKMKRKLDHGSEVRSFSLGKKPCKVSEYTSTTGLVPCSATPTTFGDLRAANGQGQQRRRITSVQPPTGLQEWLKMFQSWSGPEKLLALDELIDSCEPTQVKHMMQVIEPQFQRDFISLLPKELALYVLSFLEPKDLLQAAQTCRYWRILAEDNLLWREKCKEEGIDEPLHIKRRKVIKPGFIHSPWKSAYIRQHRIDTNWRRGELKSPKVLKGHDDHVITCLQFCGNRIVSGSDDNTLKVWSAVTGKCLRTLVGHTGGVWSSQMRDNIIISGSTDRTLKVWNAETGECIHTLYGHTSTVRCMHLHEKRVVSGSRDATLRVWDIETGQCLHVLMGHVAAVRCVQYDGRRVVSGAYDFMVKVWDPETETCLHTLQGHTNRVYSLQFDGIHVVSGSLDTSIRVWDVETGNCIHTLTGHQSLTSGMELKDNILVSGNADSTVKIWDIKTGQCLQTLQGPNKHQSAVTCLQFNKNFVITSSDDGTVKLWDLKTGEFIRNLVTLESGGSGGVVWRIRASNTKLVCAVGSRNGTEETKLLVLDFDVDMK
TEAD-YAP block: TEAD-YAP interaction inhibition; HEK-TIYL cells, TEAD-Gal4/YAP UAS-luciferase luminescence; AID 1259422; inhibition, % at 9.12 µM; 640,000 tested, 1.4% active; in the data active means inhibition above about 32%;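 further: 0% = median of test compound wells and 100% = reference inhibitor wells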
GPR151 activ: human GPR151 activation | Q8TDV0 | PathHunter beta-arrestin GPR151 cells, luminescence | activation, % at 11.2 µM | 650,000 tested, 1% active; in the data active means activation above about 4.9%;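 further: 0% = median of compound wells and 100% = cells with positive control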
MITF inh: human MITF inhibition, primary screen; 650,000 tested, 0.91% active; AlphaScreen MITF homodimerization, bead proximity signal; O75030; inhibition, % at 2.6 µM; AID 1259374; in the data active means inhibition above about 50%;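 further: 0% = vehicle wells with protein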
An asterisk follows results filed as active; . = no result given; ! = not confirmed by another sample. An excerpt weighted towards active compounds, which were near 3.4% of everything screened.

SMILES	FBW7 activator	TEAD-YAP block	GPR151 activ	MITF inh
CCOc1cc(C2C(C(=O)OCCc3ccccc3)=C(C)NC3=C2C(=O)CC(C)(C)C3)cc(Br)c1O (centres undefined)	0.0	4.5	-0.5	-5.3
O=[N+]([O-])c1cc2c(cc1C=Nc1ccc(O)cc1)OCO2	0.2	7.0	-2.3	53.3*
COc1ccc(C2CNC(=O)C2)cc1OC1CCCC1 (centres undefined)	-0.1	33.1*!	-1.3	3.5
O=C(c1ccc2cncc(-c3ccsc3)c2n1)N1CCC(O)CC1	-0.6	61.3*	-1.8	-43.1
Cc1ccc(CSCC2Nc3ccc(C(=O)NCCc4ccccc4)cc3NC2=O)cc1 (centres undefined)	0.0	-3.4	1.5	14.2
COc1ccc(CCN2CCC(NCC3CC3)CC2)cc1	-0.1	8.0	0.3	-4.7
CCOc1ccc(-n2nc(C(=O)N3CCCC(C)C3)c3ccccc3c2=O)cc1 (centres undefined)	0.3	6.9	0.7	14.9
Cc1sc2nc(-c3cccnc3)nc(NCc3cccnc3)c2c1C	0.0	68.1*	-1.8	73.2*
COc1cccc(C2CC(=O)C=C(NCc3ccccc3OC)C2)c1 (centres undefined)	0.8	52.3*	0.4	11.5
Cn1ncc(Br)c1C(=O)Nc1ccc(Cl)cc1Cl	-0.1	0.1	-0.9	-10.7
COc1cc(OC)nc(Oc2ccccc2-c2ccno2)n1	0.2	-0.7	0.9	8.2
O=C(N/N=C/c1cc2ccccc2cc1O)c1ccncc1	-2.1	87.8*	2.7	53.5*
O=C(N/N=C/C=C/c1ccccc1Cl)c1cccc(F)c1	0.0	-47.2	0.7	8.7
COC(=O)c1ccc(C)c(NS(=O)(=O)c2ccc(OC)c(Cl)c2)c1	0.1	41.2*	-1.0	-5.4
O=C(N/N=C/c1cc([N+](=O)[O-])ccc1O)c1ccccc1[N+](=O)[O-]	-0.9	7.4	-0.3	68.9*
Cc1cccc(N2CCN(C(c3ccncc3)c3nnnn3C(C)(C)C)CC2)c1C (centres undefined)	-0.2	61.8*	-4.0	-7.1
COc1cc2c(-c3ccccc3Cl)nc3c(c(C)nn3-c3ccccc3)c2cc1OC	0.4	40.1*	0.5	13.7
COc1cccc(NC(=O)c2ccc(NCc3ccccc3OC)c([N+](=O)[O-])c2)c1	-0.2	48.8*	1.0	2.3
COc1ccc(-c2cc(-c3ccccc3)c(C#N)c(S(C)=O)n2)cc1 (centres undefined)	-0.1	53.1*	0.0	-7.9
O=C(NCc1cccnc1)c1nn2c(C(F)(F)F)cc(-c3ccccc3)nc2c1Br	-0.3	-2.7	0.5	-6.5
O=C(NCCOc1ccccc1)c1csc(Nc2ccc(N3CCOCC3)cc2)n1	-0.1	39.4*	2.5	-127.4
CC(=O)N/N=C/c1ccc(-c2ccc([N+](=O)[O-])cc2Br)o1	-0.2	8.0	-1.5	-25.1
O=S(=O)(c1cccc(F)c1)N1CCCC(c2nc(-c3ccc(F)cc3)no2)C1 (centres undefined)	0.1	21.6	0.4	-4.0
Cc1ccc(-c2cnc3c(Nc4ccc(O)cc4)nccn23)cc1	0.1	8.7	-0.2	14.2
CCC(=O)N1CCCc2ccc(NS(=O)(=O)c3ccc(OC)c(F)c3)cc21	0.0	57.6*	2.4	9.9
SMILES	FBW7 activator	TEAD-YAP block	GPR151 activ	MITF inh
COc1cccc(/C=N/NC(=O)C2COc3ccccc3O2)c1O (centres undefined)	-1.2	7.3	-0.2	68.8*
O=C(CSc1nnc2ccc(-c3ccc(F)cc3)nn12)NCc1ccccc1	0.0	40.6*	-0.8	9.4
Cc1cncc2cccc(NC3CCCN(C(=O)C(O)c4ccc(F)cc4)C3)c12 (centres undefined)	-0.3	45.1*	0.3	12.8
Cc1ccc(N=c2c([N+](=O)[O-])nn(-c3ccccc3)n2O)c(Cl)c1	-0.1	6.6	0.8	-2.3
COc1cccc(C2N(c3ccc(C)cc3)N=C(C(C)=O)N2c2cccc(C)c2)c1OCc1ccccc1 (centres undefined)	0.3	68.1*	1.6	3.0
CC(=O)N(C1=C(N2CCCC2)C(=O)c2ccccc2C1=O)c1ccccc1C	0.5	91.9*	-4.9	31.4
Cc1cc(C(=O)COc2ncnc3sccc23)c(C)n1Cc1cccs1	-0.2	32.8*	-0.9	-19.2
CN(Cc1ccccc1)S(=O)(=O)c1ccc(F)c(C(=O)Nc2ccc(Cl)cc2F)c1	0.0	-7.6	-1.7	-17.7
CCCN1C(=O)C(O)(CC(=O)c2ccc([N+](=O)[O-])cc2)c2cc(Br)ccc21 (centres undefined)	0.0	50.0*	-0.2	9.7
O=C(Nc1c2c(nn1-c1cccc(Cl)c1)CS(=O)(=O)C2)c1ccccc1F	0.1	0.7	-0.8	-10.8
O=C(CC(O)(C(F)(F)F)C(F)(F)F)Nc1ccccc1Br	1.2	-7.6	-0.3	10.4
N/C(=N\OC(=O)c1sc2ccccc2c1Cl)c1ncon1	1.2	40.0*	-0.3	17.4
CC(C(=O)NCc1ccco1)N1CCN(C)CC1 (centres undefined)	0.2	6.1	2.0	-2.9
Cc1cc(C)cc(N2C(=O)CSC23C(=O)N(CC(=O)NCc2ccco2)c2ccccc23)c1 (centres undefined)	0.6	5.0	-0.3	17.1
O=C1OCCC1Sc1nnc2sc3ccccc3n12 (centres undefined)	0.1	-6.9	0.4	1.8
CCOC(=O)c1cc(Cc2ccccc2)sc1NC(=S)Nc1cnccn1	-0.2	-9.7	-0.7	-5.7
Cc1ccc(Nc2nc(CSc3nnc(N)s3)cs2)cc1	-0.1	43.9*	0.0	6.7
O=C1/C(=C/c2ccco2)SC(=S)N1NS(=O)(=O)c1ccccc1	0.0	8.4	1.7	59.5*
CC(C)(C)N1C(=O)c2ccc(C(=O)Nc3cccc(O)c3)cc2C1=O	0.2	88.7*	-0.5	4.8
Cc1[nH]n(-c2ccccc2)c(=O)c1/C=N/NC(=O)c1ccc(O)cc1O	0.0	12.3	2.8	58.8*
CC(C)(C)NC(=O)CSc1nnc(CNc2ccc(F)cc2)n1CC1CCCO1 (centres undefined)	-0.2	3.9	0.0	2.2
COc1ccc(-c2cn3ccccc3n2)cc1F	0.3	54.7*	-8.4	8.6
O=C(NCCc1ccccc1)c1ccc(OC2CCN(C(=O)c3cnsn3)CC2)cc1	0.1	-0.4	0.1	9.3
CCN(CC)C(=S)SCc1cn2cccc(C)c2n1	0.1	-12.0	1.3	-3.3
CCCNc1ccnc2c(-c3cccc(CO)c3)cnn12	-0.4	102.0*	-4.6	1.7
SMILES	FBW7 activator	TEAD-YAP block	GPR151 activ	MITF inh
Cc1c(C(=O)N2CCCC2)sc2ncn(CC(=O)N3CC(C)CC(C)C3)c(=O)c12 (centres undefined)	0.1	-2.8	-0.8	0.6
COc1ccc(S(=O)(=O)NCC2CCCN(C3CSCCSC3)C2)cc1 (centres undefined)	0.1	6.4	1.3	8.2
CCCCC[C@H](O)/C=C/[C@H]1C(=O)C[C@H](O)[C@@H]1C/C=C\CCCC(=O)NC(CO)CO	.	.	3.2	-8.0
CCOC(=O)N1CCC(Nc2c(NCc3ccccc3OC)c(=O)c2=O)CC1	-0.1	4.9	-2.0	3.9
N#C/C(=C/c1ccco1)c1cccc([N+](=O)[O-])c1	-0.2	8.1	1.9	20.2
COc1ccc(-n2c(SCC(=O)c3ccccc3)nc3sc4c(c3c2=O)CCC(C(C)(C)C)C4)cc1 (centres undefined)	0.2	0.8	1.7	7.7
Cc1nc(NCc2ccc(Cl)cc2)c2c(C)c(C)sc2n1	-0.1	39.2*	-0.3	12.5
CC(=O)Nc1ccc(S(=O)(=O)Nc2c(C)nc3nc[nH]n3c2=O)cc1	0.3	-7.6	-0.1	-11.9
O=C(CC(O)(C(F)(F)F)C(F)(F)F)Nc1cccc(C(F)(F)F)c1	1.4	83.9*	1.5	56.2*
O=c1cc(CSc2nnnn2-c2ccc(O)cc2)nc2sc3ccccc3n12	0.1	7.8	0.2	15.4
Brc1ccc(-c2cn3c4ccccc4nc3n2CCCN2CCCCC2)cc1	2.2*	-2.2	-1.9	7.2
